# Laboratory results as given in PubChem BioAssay (Tox21).
# Results filed as inconclusive are left out. A call without a number means that no potency is given here. Active and inactive are the calls of the source. Unless noted, calls follow the shape of the dose curve; as a rule, active = well fitted curve in the direction sought with a large enough effect in the repeat runs; inconclusive = weak or mixed curves; inactive = no such curve, though single readings can be large; an effect the other way counts as inactive or inconclusive.
# What was measured:
# [1] = qHTS assay to identify small molecule antagonists of the retinoid acid receptor (RAR) signaling pathway - cell viability counter screen (AID 1159551); also: nearly all actives have a fitted effect of over 35% in size
# Outline: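 C3RL4 cells were seeded overnight at 37 C, then treated with compounds plus 1 uM (final) retinol for 6 h at 37 C. Viability was read as ATP by CellTiter-Glo luminescence after 30 min at room temperature.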
# [2] = qHTS assay to identify small molecule antagonists of the retinoic acid receptor (RAR) signaling pathway (AID 1159552; also: nearly all actives have a fitted effect of over 50% in size; also: potency is read from the fitted curve at half-maximal effect)
# Outline: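 Luminescence from a RARE luciferase reporter in C3RL4 cells served as read-out. Cells received compounds together with 1 uM final retinol and incubated 6 hr at 37 C before detection reagent was added for 30 min at room temperature.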
# [3] = qHTS assay to identify small molecule agonists of the retinoic acid receptor (RAR) signaling pathway (AID 1159553); also: potency is read from the fitted curve at half-maximal effect
# Outline: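 C3RL4 cells carrying a RARE luciferase reporter were plated overnight at 37 C, then exposed to compounds in DMSO for 6 hr at 37 C and 5% CO2. Luminescence was read 30 min after luciferase reagent addition at room temperature.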
# [4] = qHTS assay to identify small molecule antagonists of the estrogen related receptor (ERR) signaling pathway - cell viability counter screen (AID 1224818);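 also: series mostly up to about 46 µM; viability measured after 17.5 h of compound exposure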
# Outline: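 ERR reporter cells plated 6 h at 37 C/5% CO2, then compounds in DMSO pin-transferred and incubated 17.5 h at 37 C. Viability read as CellTiter-Fluor fluorescence after 30 min at 37 C.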
# [5] = qHTS assay to identify small molecule antagonists of the estrogen related receptor (ERR) signaling pathway (AID 1224819;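 also: luminescence from an ERR-driven luciferase reporter measured with One-Glo reagent; series mostly up to about 46 µM; nearly all actives have a fitted effect of over 50% in size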)
# Outline: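 ERR reporter cells were plated at 2,000 cells/well and left 6 h at 37 C/5% CO2 before pin-tool transfer of compounds in DMSO. After 18 h at 37 C, One-Glo was added and luminescence was read 30 min later at room temperature.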
# [6] = qHTS assay to identify small molecule agonists of the estrogen related receptor (ERR) signaling pathway (AID 1224820)
# Outline: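 Cells: ERR line from NTP, 2,000/well. Pre-incubation 6 h, 37 C/5% CO2. Compound (DMSO) pin transfer, 18 h 37 C. One-Glo, 30 min RT, luminescence.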
# [7] = tested on: estrogen-related receptor alpha (ERRalpha) with PGC-1alpha coactivator, human; assay: qHTS assay to identify small molecule antagonists of the estrogen related receptor signaling pathway with the pleiotropic PPARgamma coactivator (PGC) (AID 1224821; calls by dose curve;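 also: series mostly up to about 46 µM; lower luminescence signal means antagonism of PGC/ERR signalling; nearly all actives have a fitted effect of over 50% in size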)
# Outline: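 Luminescent read-out (One-Glo, 30 min at room temperature) following 18 h treatment of PGC/ERR cells at 37 C with compounds delivered in DMSO. Cells had settled 6 h at 37 C/5% CO2 before dosing.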
# [8] = qHTS assay to identify small molecule antagonists of the estrogen related receptor signaling pathway with the pleiotropic PPARgamma coactivator (PGC) cell viability counter screen (AID 1224822; also: series mostly up to about 46 µM)
# Outline: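 PGC/ERR cells were seeded at 2,000 cells/well, rested 6 h at 37 C/5% CO2, then given compounds in DMSO by pin tool and incubated 17.5 h at 37 C. Viability came from CellTiter-Fluor fluorescence after 30 min.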
# [9] = qHTS assay to identify small molecule agonists of the estrogen related receptor signaling pathway with the pleiotropic PPARgamma coactivator (PGC) (AID 1224823)
# Outline: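 Steps: plate PGC/ERR cells at 2,000 cells/well; incubate 6 h, 37 C/5% CO2; pin-transfer compounds (DMSO); incubate 18 h, 37 C; add One-Glo; 30 min RT; read luminescence.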
smiles,measurement,setting,value
O=C(Oc1ccccc1)c1ccc2ccccc2c1O,Potency,[1],inactive
same,Potency,[2],inactive
same,Potency,[3],0.864 µM (active)
CCCCCCCCCCCCCC(=O)OCC(O)CO (stereo not drawn),Potency,[1],inactive
same,Potency,[2],inactive
same,Potency,[3],inactive
c1ccc(CNc2ncnc3c2ncn3C2CCCCO2)cc1 (stereo not drawn),Potency,[1],inactive
same,Potency,[2],inactive
same,Potency,[3],4.33 µM (active)
O=[N+]([O-])C1(Br)COCOC1,Potency,[2],43.3 µM (active)
CC(=O)OC(C)C[N+](C)(C)C (stereo not drawn),Potency,[1],inactive
same,Potency,[2],inactive
same,Potency,[3],inactive
same,outcome,[4],inactive
same,Potency,[5],inactive
same,outcome,[6],inactive
same,Potency,[7],inactive
same,outcome,[8],inactive
same,outcome,[9],inactive
CCCCCCCCCCCCCCCC(=O)OCC,Potency,[1],inactive
same,Potency,[3],inactive
COc1cc(NCc2ccc3nc(N)nc(N)c3c2C)cc(OC)c1OC,Potency,[1],inactive
same,Potency,[3],inactive
O=C(O)c1cccc(Oc2ccccc2)c1,Potency,[1],inactive
same,Potency,[2],inactive
same,Potency,[3],inactive
CCN(CC)CCNC(=O)c1cc(Cl)c(N)cc1OC,Potency,[1],inactive
same,outcome,[4],inactive
same,outcome,[8],inactive
CN(C)CC/C=C1\c2ccccc2Sc2ccc(Cl)cc21,Potency,[2],29.8 µM (active)
CCCc1nc2c(C)cc(-c3nc4ccccc4n3C)cc2n1Cc1ccc(-c2ccccc2C(=O)O)cc1,Potency,[1],inactive
same,Potency,[2],inactive
same,Potency,[3],inactive
O=C(/C=C/c1ccc([N+](=O)[O-])cc1)c1ccccc1,Potency,[1],inactive
same,Potency,[2],inactive
same,Potency,[3],30.7 µM (active)
Nc1cccc2c(N)cccc12,Potency,[1],inactive
same,Potency,[2],inactive
same,Potency,[3],19.3 µM (active)
same,outcome,[4],inactive
same,outcome,[8],inactive
CC(C)CC(O)CC(C)C,Potency,[1],inactive
same,Potency,[2],inactive
same,Potency,[3],inactive
O=P(O)(O)Oc1ccccc1,Potency,[1],inactive
same,Potency,[2],inactive
same,Potency,[3],inactive
COc1ccc(-n2nc(C(F)F)cc2-c2ccc(S(C)=O)cc2)cc1 (stereo not drawn),Potency,[1],inactive
same,Potency,[3],inactive
Cc1ccc(S(=O)(=O)NC(=O)NC2CCCCC2)cc1,Potency,[1],inactive
same,Potency,[2],inactive
same,Potency,[3],inactive
CCc1ccc(C)cc1,Potency,[1],inactive
same,Potency,[2],inactive
same,Potency,[3],inactive
CC(C)(C(=O)c1cccnc1)c1cccnc1,Potency,[1],inactive
same,Potency,[2],inactive
same,Potency,[3],inactive
CCOC(=O)c1ccc(NC(=O)CN2CCCCC2)cc1,Potency,[1],inactive
same,Potency,[2],inactive
same,Potency,[3],21.1 µM (active)
CCCCCc1ccco1,Potency,[1],inactive
same,Potency,[3],inactive
